The source of these data is PubChem BioAssay (EPA / NIEHS).

Assay [1] can be described thus: TOX21_p53_BLA_p4_viability: Viability Assessment in the Tox21 HCT-116 p53 Agonism Beta-lactamase Assay, Phase 4 (AID 2283597).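 Also: hits lower the luminescence signal meaning cytotoxicity.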 The method, boiled down: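 In this multiplexed secondary endpoint, HCT116 cells (4000 per well, compound at 5 h, 16 h treatment) received CellTiter-Glo after the beta-lactamase read. Luminescence after 30 min RT reflects ATP, and falling signal marks cytotoxicity.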

The target of assay [2] is Cellular tumor antigen p53 (Homo sapiens) (UniProt P04637). Briefly: TOX21_p53_BLA_p5_ratio: Tox21 HCT-116 p53 Agonism Beta-lactamase Assay, Ratio, Phase 5 (AID 2283599). The method, boiled down:
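Beta-lactamase reporter ratio (blue 460 nm over green 530 nm, 405 nm excitation) after 2 h CCF4-AM loading, in HCT-116 cells exposed 16 h at 37 C to compounds pinned at 217-fold dilution. Increases relative to DMSO baseline scored.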

Assay [3] in a line: TOX21_p53_BLA_p5_viability: Viability Assessment in the Tox21 HCT-116 p53 Agonism Beta-lactamase Assay, Phase 5 (AID 2283600). The method, boiled down:
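Here cell health was gauged by ATP levels in wells holding 4000 cells, each treated 16 h with DMSO-delivered compounds at 217-fold dilution; reduced luminescence marked toxicity.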

Assay [4] deals with Cellular tumor antigen p53 (Homo sapiens) (UniProt P04637). Kind of assay: TOX21_p53_BLA_p4_ratio: Tox21 HCT-116 p53 Agonism Beta-lactamase Assay, Ratio, Phase 4 (AID 2283601). The method, boiled down: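 Signal is the blue/green (460nm/530nm) ratio of cleaved versus uncleaved CCF4-AM substrate, read after 2 h substrate loading. Cells were HCT116 carrying the p53-responsive beta-lactamase reporter, dosed 16 h at 37C, 5% CO2; CellTiter-Glo measured in parallel.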
Cellular tumor antigen p53 (Homo sapiens), sequence (P04637 whole entry, looked up): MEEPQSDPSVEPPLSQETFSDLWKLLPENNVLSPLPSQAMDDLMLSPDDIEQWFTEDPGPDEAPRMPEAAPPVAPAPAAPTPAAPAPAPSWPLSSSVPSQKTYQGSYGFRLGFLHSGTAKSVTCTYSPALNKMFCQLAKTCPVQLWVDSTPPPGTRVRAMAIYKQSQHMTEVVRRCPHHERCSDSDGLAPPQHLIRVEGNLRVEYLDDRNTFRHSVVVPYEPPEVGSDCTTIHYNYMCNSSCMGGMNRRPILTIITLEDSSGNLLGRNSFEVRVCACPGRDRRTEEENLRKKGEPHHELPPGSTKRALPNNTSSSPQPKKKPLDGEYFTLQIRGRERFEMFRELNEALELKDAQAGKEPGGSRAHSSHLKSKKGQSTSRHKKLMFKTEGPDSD

SMILES strings stand for the structures. Several values for one entry are separate records, joined by “and”; a condition that tells them apart may be missing. Equal values may be shown once. Records with an inconclusive call do not appear. Activity calls are given as the source filed them. The calls were made as follows: active = hit-call score of the fitted dose curve at least 0.9, where 1 is the maximum; inconclusive = response in the unintended direction; inactive = score below 0.9.

Turning to `Nc1ccc(Br)cc1`, the compound was classed as inactive in assay [1], in assay [2], in assay [3] and in assay [4].

In the case of `C#C[C@]1(O)CC[C@H]2[C@@H]3CCC4=CC(=O)CC[C@]4(C)[C@H]3CC[C@@]21C`, the call in assay [1], in assay [2], in assay [3] and in assay [4] was inactive.

`COP(=S)(OC)Oc1cc(Cl)c(I)cc1Cl`: the call in assay [1], in assay [2] and in assay [3] was inactive. Moreover, the AC50 in assay [4] is 87.3 µM (active).

Turning to `CC(C)[C@@H](Nc1ccc(C(F)(F)F)cc1Cl)C(=O)OC(C#N)c1cccc(Oc2ccccc2)c1` (stereo partly drawn), the outcome in assay [1], in assay [2] and in assay [3] was inactive.

Take `O=[N+]([O-])c1ccccc1O`: the compound was called inactive in assay [1], in assay [2], in assay [3] and in assay [4].

Regarding `CCCCOC(=O)COC(=O)c1ccccc1C(=O)OCCCC`, the call in assay [1], in assay [2], in assay [3] and in assay [4] was inactive.

Take `CC(C)CC(C)(c1ccc(O)cc1)c1ccc(O)cc1`: the half-maximal activity concentration (AC50) in assay [1] was 18.6 µM (active) and 46.2 µM (active); in assay [2], 84.6 µM (active) and 86.8 µM (active); in assay [3] it was 71.2 µM (active) and 81.4 µM (active); in assay [4] it was 40.9 µM (active) and 55 µM (active).

In the case of `Nc1cccnc1`, the result in assay [1], in assay [2], in assay [3] and in assay [4] was inactive.

In the case of `CC1(C)[C@H](/C=C2\CCSC2=O)[C@@H]1C(=O)OCc1coc(Cc2ccccc2)c1`, the compound was called inactive in assay [1], in assay [2] and in assay [3]. In assay [4], the AC50 is 69.3 µM (active).

On to `CC(O)(CS(=O)(=O)c1ccc(F)cc1)C(=O)Nc1ccc(C#N)c(C(F)(F)F)c1` (stereo not drawn), for which the result in assay [1], in assay [2], in assay [3] and in assay [4] was inactive.

`COC(=O)c1cc(Oc2ccc(Cl)cc2Cl)ccc1[N+](=O)[O-]`: the compound was classed as inactive in assay [1], in assay [2], in assay [3] and in assay [4].
